Active and inactive are the calls of the source. Where a call stands in place of a potency, no number is given. Unless noted, calls come from the whole dose curve; as a rule, active = well fitted curve in the direction sought with a large enough effect in the repeat runs; inconclusive = weak or mixed curves; inactive = flat fitted curve, though single readings scatter.
Tested on: not listed separately
Experiment: qHTS assay to test for compound auto fluorescence at 535 nm (green) in HepG2 cell free culture (AID 720686)
Conditions: Cell-free medium, green autofluorescence 485/535 nm; series mostly up to 91.3 µM

| SMILES | Potency | fluorescence, % of fluorescein control |
| --- | --- | --- |
| NC(N)=NCCC[C@H](N)C(=O)O | inactive | – |
| C=CC(=O)OCCOCCOC(=O)C=C | inactive | – |
| CN(C)c1ccc(/C=C/c2ccc([N+](=O)[O-])cc2)cc1 | – | -0.0291% [at 3.72 µM] (inactive) |
| CCCCCCCCCCO[C@@H]1O[C@H](CO)[C@@H](O)[C@H](O)[C@H]1O | inactive | – |
| CCCNCC(O)COc1ccccc1C(=O)CCc1ccccc1 (stereo not given) | inactive | – |
| O=C(Nc1ccccc1)c1ccccc1O | inactive | – |
| CN1CCC(=C2c3ccccc3Sc3ccccc32)CC1 | inactive | – |
| C=CCOc1ccccc1OCC(O)CNC(C)C (stereo not given) | – | 0.0052% [at 18.6 µM] (inactive) |
| C=CC(=O)OCCOCCOCCOCCOC(=O)C=C | inactive | – |
| CCO[C@H](Cc1ccc(OCCc2ccc(OS(C)(=O)=O)cc2)cc1)C(=O)O | inactive | – |
| CCCCCCCCCCCCCCCCOS(=O)(=O)O | inactive | – |

Tested on: not listed separately
Experiment: qHTS assay to test for compound auto fluorescence at 460 nm (blue) in HepG2 cells (AID 720687)
Conditions: autofluorescence 405/460 nm, 1 h; series mostly up to 91.3 µM
Outline: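 HepG2 cells in MEM with 10% FBS, attached overnight at 37 C, were exposed to compound or DMSO for 1 hr at 37 C, 5% CO2. Blue fluorescence was read at 405/460 nm, with triamterene as reference fluorophore.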

| SMILES | outcome | fluorescence, % of fluorescent control |
| --- | --- | --- |
| Cc1[nH]c(C)c(Cl)c(=O)c1Cl | inactive | – |
| CC(C)Nc1ccc(NC(C)C)c2c1C(=O)c1ccccc1C2=O | inactive | – |
| Cc1cccc(Nc2ccccc2)c1 | inactive | – |
| O=C1CCCCCCCCCCCC(=O)OCCO1 | inactive | – |
| COc1cc(Cl)ccc1Oc1ccc(Cl)cc1Cl | inactive | – |
| Cc1cccc(C)c1OCC(=O)N[C@@H](Cc1ccccc1)[C@@H](O)C[C@H](Cc1ccccc1)NC(=O)[C@H](C(C)C)N1CCCNC1=O | inactive | – |
| CCCCCCCCCCCCCCOS(=O)(=O)O | inactive | – |
| CCN(CC)CCOC(=O)C(c1ccccc1)C1CCCCC1 (stereo not given) | inactive | – |
| Cc1c(N)cccc1[N+](=O)[O-] | inactive | – |
| CC(C)O.CC(C)O.CCOC(=O)/C=C(\C)O.CCOC(=O)/C=C(\C)O.[Ti] | inactive | – |
| O=C(O)C1(C(=O)Nc2ccc(Cl)cc2Cl)CC1 | inactive | – |
| COc1cc(Cl)c(OC)cc1N | inactive | – |
| COc1cccc(N(C)C(=S)Oc2ccc3c(c2)CCCC3)n1 | inactive | – |
| CCCCCCCC/C=C\CCCCCCCC(=O)OCC | inactive | – |
| O=C(O)CC(=O)C(=O)O | inactive | – |
| CCc1cc(C2=C(C(=O)O)N(c3ccccc3C(F)(F)F)S(=O)(=O)c3ccccc32)cc2c1OCO2 | inactive | – |
| CCCCNc1ccc(C(=O)OCCOCCOCCOCCOCCOCCOCCOCCOCCOC)cc1 | – | -0.0219% [at 18.6 µM] (inactive) |
| CCC(C)c1cc(C(C)(C)C)c(O)c(C(C)(C)C)c1 (stereo not given) | inactive | – |
| CCOC(=O)COC(=O)c1cc(Oc2ccc(C(F)(F)F)cc2Cl)ccc1[N+](=O)[O-] | inactive | – |
| Nc1ncn([C@H]2C[C@H](O)[C@@H](CO)O2)c(=O)n1 | inactive | – |
| NC(N)=NCCC[C@H](N)C(=O)O | inactive | – |
| C=CC(=O)OCCOCCOC(=O)C=C | inactive | – |
| CN(C)c1ccc(/C=C/c2ccc([N+](=O)[O-])cc2)cc1 | – | -0.0831% [at 3.72 µM] (inactive) |
| CCCNCC(O)COc1ccccc1C(=O)CCc1ccccc1 (stereo not given) | inactive | – |
| O=C(Nc1ccccc1)c1ccccc1O | inactive | – |
| CN1CCC(=C2c3ccccc3Sc3ccccc32)CC1 | inactive | – |
| C=CCOc1ccccc1OCC(O)CNC(C)C (stereo not given) | – | -0.0332% [at 18.6 µM] (inactive) |
| C=CC(=O)OCCOCCOCCOCCOC(=O)C=C | inactive | – |
| CCO[C@H](Cc1ccc(OCCc2ccc(OS(C)(=O)=O)cc2)cc1)C(=O)O | inactive | – |
| CCCCCCCCCCCCCCCCOS(=O)(=O)O | inactive | – |

Biological target: Glucocorticoid receptor (Homo sapiens) (UniProt P04150)
Sequence (P04150 whole entry, looked up): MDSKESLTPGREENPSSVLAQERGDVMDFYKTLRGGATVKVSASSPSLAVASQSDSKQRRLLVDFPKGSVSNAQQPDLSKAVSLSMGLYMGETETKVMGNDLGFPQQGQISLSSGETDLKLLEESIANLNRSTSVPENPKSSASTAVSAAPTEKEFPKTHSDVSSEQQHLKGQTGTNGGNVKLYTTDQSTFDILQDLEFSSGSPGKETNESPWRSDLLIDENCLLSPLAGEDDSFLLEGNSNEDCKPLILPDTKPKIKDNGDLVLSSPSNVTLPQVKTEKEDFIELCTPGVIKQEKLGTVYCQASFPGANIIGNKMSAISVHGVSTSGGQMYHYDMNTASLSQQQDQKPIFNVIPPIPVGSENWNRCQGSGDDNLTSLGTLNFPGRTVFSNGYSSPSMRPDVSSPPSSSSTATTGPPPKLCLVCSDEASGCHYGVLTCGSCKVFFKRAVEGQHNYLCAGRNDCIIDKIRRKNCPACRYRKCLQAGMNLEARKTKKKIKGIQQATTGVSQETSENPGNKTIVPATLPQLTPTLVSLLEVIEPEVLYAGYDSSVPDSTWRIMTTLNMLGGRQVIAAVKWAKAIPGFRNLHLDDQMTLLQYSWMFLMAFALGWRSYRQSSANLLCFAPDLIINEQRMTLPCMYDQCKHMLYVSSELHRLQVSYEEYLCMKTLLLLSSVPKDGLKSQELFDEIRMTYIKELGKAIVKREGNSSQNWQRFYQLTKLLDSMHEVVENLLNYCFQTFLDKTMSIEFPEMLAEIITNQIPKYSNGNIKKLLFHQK
Experiment: qHTS assay to identify small molecule agonists of the glucocorticoid receptor (GR) signaling pathway (AID 720691; active = well fitted activation curve with a large enough effect in the signal ratio in the repeat runs, not every such curve was filed as active; inconclusive = weak or mixed curves, or effect the other way; inactive = no such curve, though single readings can be large or run the other way; the % refers to the signal ratio; note: potency is the fitted concentration of half-maximal effect)
Conditions: GR-bla HeLa, beta-lactamase reporter ratio, 18 h; activation: at 62.4 µM (top of the series) unless noted
Outline: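 GR-bla HeLa cells carrying a GRE-driven beta-lactamase reporter, exposed to compounds for 18 h at 37 C. Reporter activation read as fluorescence after 2 h with LiveBLAzer B/G FRET substrate at room temperature.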

| SMILES | Potency |
| --- | --- |
| CC(C)Nc1ccc(NC(C)C)c2c1C(=O)c1ccccc1C2=O | inactive |
| COc1cc(Cl)ccc1Oc1ccc(Cl)cc1Cl | inactive |
| CCN(CC)CCOC(=O)C(c1ccccc1)C1CCCCC1 (stereo not given) | inactive |
| Cc1c(N)cccc1[N+](=O)[O-] | inactive |
| C#Cc1cccc(Nc2ncnc3cc(OCCOC)c(OCCOC)cc23)c1 | 26.8 µM [inconclusive] (active) |
| CC1CCC(=O)C1=O (stereo not given) | inactive |
| CC[N+](C)(CC)CCOC(=O)C(O)(c1ccccc1)C1CCCCC1 (stereo not given) | inactive |
| CCCCCCCC/C=C\CCCCCCCC(=O)OCC | inactive |
| O=C(O)CC(=O)C(=O)O | inactive |
| CCCCNc1ccc(C(=O)OCCOCCOCCOCCOCCOCCOCCOCCOCCOC)cc1 | inactive |
| CCC(C)c1cc(C(C)(C)C)c(O)c(C(C)(C)C)c1 (stereo not given) | inactive |
| CNCCCCOc1ccccc1Cc1ccccc1 | inactive |
| Nc1ncn([C@H]2C[C@H](O)[C@@H](CO)O2)c(=O)n1 | inactive |
| NC(N)=NCCC[C@H](N)C(=O)O | inactive |
| C=CC(=O)OCCOCCOC(=O)C=C | inactive |
| O=C(Nc1ccccc1)c1ccccc1O | inactive |
| C=CC(=O)OCCOCCOCCOCCOC(=O)C=C | inactive |
| O=C(O)c1nc(Cl)c(Cl)c(Cl)c1Cl | inactive |

Biological target: Glucocorticoid receptor (Homo sapiens) (UniProt P04150)
Experiment: qHTS assay to identify small molecule antagonists of the glucocorticoid receptor (GR) signaling pathway (AID 720692; active = well fitted inhibition curve with a large enough effect in the signal ratio in the repeat runs, not every such curve was filed as active; inconclusive = weak or mixed curves, or effect the other way; inactive = no such curve, though single readings can be large or run the other way; the % refers to the signal ratio; note: potency is the fitted concentration of half-maximal effect)
Conditions: GR-bla HeLa, beta-lactamase FRET ratio, dexamethasone-stimulated, 18 h; series mostly up to 58.5 µM
Outline: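 GR-bla HeLa cells carrying a GRE-driven beta-lactamase reporter received compound after 4 h plating, then dexamethasone (5 nM final). After 18 h at 37C, the FRET substrate was loaded for 2 h at room temperature and fluorescence read.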

| SMILES | Potency |
| --- | --- |
| Cc1[nH]c(C)c(Cl)c(=O)c1Cl | inactive |
| CC(C)Nc1ccc(NC(C)C)c2c1C(=O)c1ccccc1C2=O | inactive |
| O=C1CCCCCCCCCCCC(=O)OCCO1 | inactive |
| Cc1cccc(C)c1OCC(=O)N[C@@H](Cc1ccccc1)[C@@H](O)C[C@H](Cc1ccccc1)NC(=O)[C@H](C(C)C)N1CCCNC1=O | 23.9 µM (active) |
| CCCCCCCCCCCCCCOS(=O)(=O)O | inactive |
| CCN(CC)CCOC(=O)C(c1ccccc1)C1CCCCC1 (stereo not given) | inactive |
| Cc1c(N)cccc1[N+](=O)[O-] | inactive |
| COc1cc(Cl)c(OC)cc1N | inactive |
| CC[N+](C)(CC)CCOC(=O)C(O)(c1ccccc1)C1CCCCC1 (stereo not given) | inactive |
| CCCCCCCC/C=C\CCCCCCCC(=O)OCC | inactive |
| O=C(O)CC(=O)C(=O)O | inactive |
| CCCCNc1ccc(C(=O)OCCOCCOCCOCCOCCOCCOCCOCCOCCOC)cc1 | inactive |
| CCC(C)c1cc(C(C)(C)C)c(O)c(C(C)(C)C)c1 (stereo not given) | inactive |
| NC(N)=NCCC[C@H](N)C(=O)O | inactive |
| C=CCOc1ccccc1OCC(O)CNC(C)C (stereo not given) | inactive |
| CCO[C@H](Cc1ccc(OCCc2ccc(OS(C)(=O)=O)cc2)cc1)C(=O)O | inactive |

From PubChem BioAssay (Tox21)
